For one compound, AC50 and outcome results are on record in PubChem BioAssay (EPA / NIEHS).

Results filed as inconclusive are left out. The source made the active and inactive calls. The calls were made as follows, unless noted: active = hit-call score of the fitted dose curve at least 0.9, where 1 is the maximum; inactive = score below 0.9.

Assay [1] concerns Brachyury (BRA) Protein Expression, TBXT (gene 6862). In words: CCTE_Deisenroth_DEVTOX-GLR_Endo_BRA: CCTE's DevTox GLR-Endo Assay Evaluation of Brachyury (BRA) Protein Expression, Deisenroth Lab (AID 2284417). The procedure: CCTE_Deisenroth_DEVTOX-GLR_Endo assay is a cell-based, multiplex-readout assay that uses RUES2-GLR, a human pluripotent cell line, with measurements taken at 48 hours after chemical dosing in a 384-well microplateCCTE_Deisenroth_DEVTOX-GLR_Endo_BRA is 1 of 4 assay components calculated from the CCTE_Deisenroth_DEVTOX-GLR_Endo assay and it measures the percentage of cells in an mesoderm state. Using a type of inducible fluorescent protein reporter, gain-of-signal activity can be used to understand changes in gene expression with fluorescent microscopy. The percentage of BRA+ cells are determined by calculating the number of BRA+ cells divided by the cell count. To generalize the intended target to other relatable targets, this assay component is annotated to the transcription factor intended target family, where the subfamily is T-box protein.Data from the assay component CCTE_Deisenroth_DEVTOX-GLR_Endo_BRA was analyzed as 1 assay endpoint. The endpoint is the percent BRA+ cell population minus the 0.2% DMSO control in the CCTE_Deisenroth_DEVTOX-GLR_Endo assay. Furthermore, this assay endpoint can be referred to as a secondary readout, because this assay has produced multiple assay endpoints where this one serves as a measure of mesoderm differentiation.
All assay protocols are aligned to the DevTox GLR-Endo assay workflow. […]

Assay [2] in a line: CCTE_Deisenroth_DEVTOX-GLR_Endo_CellCount: Viability Assessment in CCTE's DevTox GLR-Endo Assay, Deisenroth Lab (AID 2284420). An outline of the steps: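 Human pluripotent RUES2-GLR line; 24 h pre-seed; 48 h endoderm-directed differentiation; 2 doses, q24h; 10 conc., 1 nM - 200 uM; fix + nuclear dye; 5 fields/well imaged; readout = nuclei count, % change vs 0.2% DMSO; n=4.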

The test system of assay [3] is SRY-box transcription factor 17 (SOX17) Protein Expression, Deisenroth Lab, SOX17 (gene 64321). In words: CCTE_Deisenroth_DEVTOX-GLR_Pluri_SOX17: CCTE's DevTox GLR-Pluri Assay Evaluation of SRY-box transcription factor 17 (SOX17) Protein Expression, Deisenroth Lab (AID 2284427; active = hit-call score of the fitted dose curve at least 0.9, where 1 is the maximum). An outline of the steps: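 Human RUES2-GLR pluripotent line; 24 h seeding, 48 h defined-media differentiation, 2 doses q24h, 10 conc 1 nM - 200 uM. Fix, nuclear stain, image 5 fields/well. Endpoint = %SOX17+ minus 0.2% DMSO; n=4.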

Assay [4] relates to SRY-box transcription factor 2 (SOX2) Protein Expression, Deisenroth Lab, SOX2 (gene 6657). In words: CCTE_Deisenroth_DEVTOX-GLR_Pluri_SOX2: CCTE's DevTox GLR-Pluri Assay Evaluation of SRY-box transcription factor 2 (SOX2) Protein Expression, Deisenroth Lab (AID 2284428). The gist of the method: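 Steps: seed RUES2-GLR cells for 24 h; start 48 h differentiation in defined media; dose test chemicals at 0 and 24 h (1 nM–200 uM); fix, stain nuclei, image; compute SOX2+ percentage against 0.2% DMSO wells.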

The subject of assay [5] is Brachyury (BRA) Protein Expression, Deisenroth Lab, TBXT (gene 6862). In words: CCTE_Deisenroth_DEVTOX-GLR_Pluri_BRA: CCTE's DevTox GLR-Pluri Assay Evaluation of Brachyury (BRA) Protein Expression, Deisenroth Lab (AID 2284429; active = hit-call score of the fitted dose curve at least 0.9, where 1 is the maximum). The gist of the method:
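An inducible fluorescent BRA reporter in RUES2-GLR cells tracks mesoderm differentiation. Compounds (10 concentrations, 1 nM - 200 uM) are dosed twice within a 48-h differentiation. The endpoint subtracts the 0.2% DMSO control from percent BRA+ cells.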

The nature of assay [6]: CCTE_Deisenroth_DEVTOX-GLR_Pluri_CellCount: Viability Assessment in CCTE's DevTox GLR-Pluri Assay Evaluation of Total Cell Counts, Deisenroth Lab (AID 2284430). An outline of the steps:
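RUES2-GLR human pluripotent cells, seeded 24 h, then differentiated 48 h with two chemical exposures 24 h apart; 10-point series 1 nM - 200 uM. Fixed, nuclear-stained, imaged (5 fields/well); nuclei count as % change vs 0.2% DMSO.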

Consider `NC(=O)c1ccc(N)nc1`, for which the concentration at half-maximal activity (AC50) – broadly, the concentration at which the activity in the assay is half-maximal – in assay [1] was 68.7 µM (active); in assay [2], 30.6 µM (active); in assay [4], 38.1 µM (active); in assay [5], 100 µM (active). For the same compound, the compound was called inactive in assay [3] and in assay [6].
